# Many of the other results were omitted from the sample, so hits are more common in it than they were.
# ST2 inh = inhibitors of human ST2 (IL1RL1) binding to IL-33; Q01638; AlphaLISA ST2-Fc/biotin-IL-33 interaction, 1 h; inhibition, % for hits at 17 µM; 78,000 tested, 2.3% active; in the data active means inhibition above about 30%
# Target sequence (Q01638 whole entry, looked up): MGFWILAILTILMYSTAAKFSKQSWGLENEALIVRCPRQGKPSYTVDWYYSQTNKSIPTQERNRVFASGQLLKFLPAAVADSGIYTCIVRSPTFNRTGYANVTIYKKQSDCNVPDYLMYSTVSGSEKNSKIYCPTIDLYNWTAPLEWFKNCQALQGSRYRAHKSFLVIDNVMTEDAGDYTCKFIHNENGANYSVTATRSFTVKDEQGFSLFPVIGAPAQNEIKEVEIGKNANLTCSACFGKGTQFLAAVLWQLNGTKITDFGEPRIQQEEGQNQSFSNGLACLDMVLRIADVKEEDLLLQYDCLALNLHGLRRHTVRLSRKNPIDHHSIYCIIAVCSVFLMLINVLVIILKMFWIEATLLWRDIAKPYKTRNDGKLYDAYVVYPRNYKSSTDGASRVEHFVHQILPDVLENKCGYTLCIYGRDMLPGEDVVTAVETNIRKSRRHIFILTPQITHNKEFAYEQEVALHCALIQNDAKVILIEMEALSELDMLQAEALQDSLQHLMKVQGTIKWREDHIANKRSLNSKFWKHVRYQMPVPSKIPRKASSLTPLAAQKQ
# An asterisk follows results filed as active; i = inactive; ! = repeats disagree.
SMILES,ST2 inh
CC1CN(CCC(=O)NCC2(N3CCOCC3)CCCC2)Cc2cc(Cl)ccc2O1 (configuration not stated),i
COc1ccc(CNC(=O)c2ccc3c(c2)ncn3C2CCCC2)c(OC)c1,i
O=C(NCCN1CCCC1)c1cc(-c2ccncc2)nc2ccccc12,i
COc1ccc(/C=C2\C(=O)N(c3ccc(Cl)c(C(=O)O)c3)N=C2C)cc1OC,i
C/C(=C\C(=O)c1ccc(Cl)cc1)Nc1ccccc1O,30%*
N#Cc1c(N)n(-c2ccc(Br)cc2)c2nc3ccccc3nc12,i
CCCCOc1ccc(OC(=O)c2ccc(Br)o2)cc1,i
Fc1ccccc1CN1CCN(c2ccccn2)CC1,i
Cc1cccc(C2C3=C(Nc4c2c(=O)n(C)c(=O)n4C)c2ccccc2C3=O)c1 (configuration not stated),i
COC(=O)C1C(c2ccc(O)cc2)C(C(=O)OC)C1c1ccc(O)cc1 (configuration not stated),i
Cc1cc[n+](C2C(c3ccc(Br)cc3)C(C#N)=C([S-])NC2(O)C2CC2)cc1 (configuration not stated),55%*
CCOc1cc(/C=C2/Sc3ccccc3C2=O)ccc1O,59%*
O=C1N=c2ccc(Br)cc2=C1c1sc(Nc2cccc(C(F)(F)F)c2)nc1O,i
Cc1ccc(C)c(Cn2cnc3c(cnn3-c3ccccc3)c2=O)c1,i
COc1ccc2[nH]c3c(c2c1)CCn1c-3nc2sc3c(c2c1=N)CCCC3,34%*
Cc1ccccc1NC(=O)c1ccc(C(=O)Nc2ccccc2C)cc1,i
CN1C[C@@H](NC(=O)c2ccc(-c3ccccc3)cc2)C[C@H]1c1nc(-c2ccc(Cl)cc2)no1,i
O=C(O)c1cc(-c2cc(C(=O)O)c3ccccc3n2)nc2ccccc12,i
CCOc1ccc(C=C2C(=O)OC3(CCCCC3)OC2=O)cc1OC,i
COc1cc(NC2OC(=O)c3ccccc32)c(OC)cc1Cl (configuration not stated),i
CCC1Oc2ccccc2N(CC(=O)NCCN2CCCC2)C1=O (configuration not stated),i
O=C(O)C[C@@H]1CCN(C(=O)c2ccco2)C[C@@H]1CCN1CCN(c2ccccc2)CC1,i
CCCOc1ccccc1CCN1CCCCC1c1cccnc1 (configuration not stated),i
COc1ccc(CC(=O)N2CCCC2)cc1,i
Cc1cccc(C(C(=O)NCCc2nncn2C)N(C)C)c1 (configuration not stated),i
SMILES,ST2 inh
Cn1nccc1C(=O)N1CCOC(Cc2ccc(F)cc2)C1 (configuration not stated),i
c1ccc(CN(CCN2CCOCC2)Cc2ccco2)nc1,i
CC/C=C\CCc1c(-c2ccccc2)ncn1CC1CCN(C)C1 (configuration not stated),i
C/C=C/C=C/C=C/C(=O)O[C@@H]1C=C2CO[C@@H](O)[C@]2(O)[C@@]2(C)CCCC(C)(C)[C@H]12,i
O=C(Nc1ccc(N2CCOCC2)cc1)c1ccc(Br)cc1,i
COc1ncc(C(=O)NC2CC(=O)N(CCc3ccc(F)cc3)C2)cn1 (configuration not stated),i
Cc1nc(N2CCOCC2)c2c(C)c(C(=O)N3CCN(Cc4ccccc4)CC3)sc2n1,i
O=c1cc(-c2ccc(O)cc2)oc2c([C@@H]3O[C@H](CO)[C@@H](O[C@@H]4O[C@H](CO)[C@@H](O)[C@H](O)[C@H]4O)[C@H](O)[C@H]3O)c(O)cc(O)c12,50%*
Cc1ccc(C(=O)N2CCN(C(=O)c3ccccc3)C2c2ccc(N(C)C)cc2)cc1 (configuration not stated),i
O=[N+]([O-])c1ccc(C2Nc3cc(Cl)cc(Cl)c3C3C=CCC32)cc1 (configuration not stated),32%*
CC(=O)Nc1ccccc1-c1ccc(C)o1,i
O=c1oc2ccccc2cc1-c1nc(-c2cccs2)cs1,51%*
CC(=O)Nc1sc2c(c1C#N)CCC2,i
CCc1ccc(S(=O)(=O)N=C2C=CC(=O)c3ccccc32)cc1,49%*
C=CCOc1ccc(C=Nc2ccc(C(C)C)cc2)c(O)c1,41%*
COc1ccc(C(=O)C2CCCN(c3nccc(N)n3)C2)cc1OC (configuration not stated),i
CCC(=O)Nc1ccc(NC(=O)c2cc(Br)ccc2OC)cc1,i
CCc1ccc(N(CC)S(=O)(=O)c2cccc3nonc23)cc1,i
Oc1c(C=Nc2ccc(F)cc2)[nH]c2ccc(Br)c(Cl)c12,30%*
CNC(=O)c1ccc(Cn2c(=O)c3cc(OC)c(OC)cc3n(CC(=O)NC3CCCC3)c2=O)cc1,i
CC1C(=O)C(C)C(c2ccccc2O)NC1c1ccccc1O (configuration not stated),i
Cc1ccc(N2C(=O)c3cccc([N+](=O)[O-])c3C2=O)cc1Cl,i
COc1cc2c(cc1OC)CN(Cc1ccccc1F)CC2,i
Cn1cnc(S(=O)(=O)N2CCCC(C(=O)Nc3ccc(S(N)(=O)=O)cc3)C2)c1 (configuration not stated),i
O=c1[nH]c(/C=C\c2ccccc2Cl)nc2ccccc12,44%*
SMILES,ST2 inh
Cn1c(SCC(=O)c2ccccc2)nc2c([nH]c3ccccc32)c1=O,i
COc1ccc(NC(=O)c2oc3ccccc3c2NC(=O)c2cccs2)c(OC)c1,i
COc1cc2c(cc1CN1C[C@H](O)[C@@H](N3CCN(C)CC3)C1)OCCCO2,i
COc1ccccc1OCc1nc(C#N)c(NCc2cccnc2)o1,i
Nc1nonc1-c1noc(COc2ccc(F)cc2)n1,i
CCCCOC(=O)Nc1ccc(N(C)C)cc1,42%*
O=S(=O)(c1ccc2c(c1)OCCO2)N1CCC(n2cnc3cccnc32)CC1,98%*
O=C(Nc1ccc2nc(-c3ccccn3)c(-c3ccccn3)nc2c1)N1CCOCC1,i
O=C(c1ccc2nc3ccccc3c(=O)n2c1)N1CCN(Cc2ccc3c(c2)OCO3)CC1,i
CCN(CC)c1ccc(C(Nc2ccccn2)c2ccc3cccnc3c2O)cc1 (configuration not stated),36%*
CCCCC(=O)Nc1cccc(OCc2cc(=O)n3cc(Cl)ccc3n2)c1,i
Cc1ccc(F)c(-c2ncccc2C(=O)N2CCCC2)c1,i
CC1(C)CC(=O)C2=C(C1)Nc1ccccc1N(C(=O)Cc1ccc(Cl)cc1)C2c1cccnc1 (configuration not stated),40%*
COCc1nc(N(C)Cc2cc3cc(F)ccc3[nH]2)c2cnn(C)c2n1,i
COc1cc(C=O)ccc1OCCOc1ccccc1OC(C)C,i
CCOc1ccc(-n2c(SCC(=O)NC3CCCCC3)nc3c(c2=O)SCC3)cc1,i
CCOc1ccccc1C1C(C(N)=O)=C(C)Nc2ncnn21 (configuration not stated),i
COc1ccc2nc3oc(C(=O)Nc4cc(OC)c(OC)c(OC)c4)cc3cc2c1,i
Cc1oc(CC(C)C)c(CN2CCCCC2)c1C(=O)O,i
COc1ccc(-c2nnc([C@H]3CCN(C(=O)C4CC4)C3)o2)cc1,i
COc1ccc(CNC(=O)C(=O)Nc2ccccc2)cc1,i
COc1ccc(-c2cc(C(=O)Nc3cnn(Cc4ccc(F)cc4)c3)no2)cc1,i
CC(=O)c1ccccc1-c1cccc(C(=O)NC(C)C)c1,i
Cc1ccc([N+](=O)[O-])cc1S(=O)(=O)Nc1cccc(C(=O)O)c1,i
Cc1nnsc1CN(C)CC(=O)NC1CCCCCCC1,i
SMILES,ST2 inh
COc1ccc(/C=C2\SC(=O)N(c3ccc(O)cc3)C2=O)cc1,i
O=[N+]([O-])c1ccc(OCCO)c(OCCO)c1,i
Cc1ccc(-c2nnc(-c3ccc(Cl)cc3)o2)cc1,i
CC1(C)CC2CC(C)(CN2C(=O)c2ccc(F)cc2)C1 (configuration not stated),i
Cc1ccc(-n2ncc3c(=O)n(CC(=O)Nc4cc(C)on4)cnc32)cc1,i
COc1ccccc1CNC(=O)C1c2cc(OC)c(OC)cc2C(=O)N(C)C1c1cccs1 (configuration not stated),i
CCn1c(C(=O)NCc2cccnc2)cc2sccc21,i
O=[N+]([O-])c1cc(C=Nc2c(-c3ccco3)nc3ccccn23)c(Cl)cc1Cl,44%*
